The panel holds about 83,000 compounds, 20% with a hit somewhere; the sample as a whole holds those more often.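 Compound tested at a single concentration for 48 hours in 96-well plates; a percent growth value below 10 was scored as active.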 Unmarked numbers belong to inactive results. The source made the active and inactive calls.
Assays:
Experiment in all cases: NCI-60 one-dose screen, 48 h (100 = growth as untreated, 0 = no growth, -100 = all killed)
Conditions in all cases: 10 µM unless noted
T-47D breast = tested on: T-47D breast
BT-549 breast = tested on: BT-549 breast
MDA-MB-435 melanoma = tested on: MDA-MB-435 melanoma
SW-620 colon = tested on: SW-620 colon
HCT-116 colon = tested on: HCT-116 colon
HCC-2998 colon = tested on: HCC-2998 colon
KM12 colon = tested on: KM12 colon
MCF7 breast = tested on: MCF7 breast

Structure (SMILES) | growth (T-47D breast) | growth (BT-549 breast) | growth (MDA-MB-435 melanoma) [%] | growth (SW-620 colon) | growth (HCT-116 colon) | growth (HCC-2998 colon) | growth (KM12 colon) | growth (MCF7 breast)
Nc1cc(N)c(N=Nc2ccc(S(=O)(=O)O)cc2)cc1N=Nc1ccc(-c2ccc(N=Nc3ccc(O)c(C(=O)O)c3)cc2)cc1 | 90.1% | 113% | 100 | 105% | 102% | 104% | 101% | 
O=C(Nc1ccc(F)cc1)c1ccccc1 | 104% | 84.8% | 97.3 | 101% | 103% | 109% | 104% | 96%
O=S(=O)(NCCNc1nccc(-c2c(-c3cccc(F)c3)nc3occn23)n1)c1ccc(C(F)(F)F)cc1 | 61.9% | 106% | 76.3 | 101% | 76.5% | 125% | 92% | 
Cc1ccc(-c2cn(C/C=C3\C=CN(S(=O)(=O)c4ccccc4)CC3)nn2)cc1 | 78.3% | 96.1% | 101 | 102% | 98% | 109% | 101% | 
CCOC(=O)Nc1ccc2c(c1)/C(=N\NC(=S)NC)c1ccccc1-2 | 66.7% | 94% |  | 93.6% | 87.6% | 88.2% | 71% | 74.6%
CCOC(=O)c1c[nH]n2c(=S)ncnc12 | 98.7% | 108% |  | 112% | 101% | 112% | 99.9% | 96.3%
COc1ccc(/C=C(/C(=O)c2ccc(Cl)cc2)C(=O)C(F)(F)F)cc1 | 90.3% | 111% |  | 101% | 101% | 93.4% | 91.6% | 
COc1c(B(O)O)cccc1-c1nc2ccc3[nH]ncc3c2c2c1CCC2 | 48% | 60% |  | 54.8% | 47.3% | 88.8% | 51.3% | 74.4%
O=c1[nH]cnc2c1ccn2C1OC(CO)C(O)C1O (centres undefined) | 54.1% | 75.8% |  | 33.5% | 54.9% | 69.3% | 75.1% | 24.9%
N#C/C(C(=O)c1ccccc1)=C1/C(=O)Nc2ccc(F)cc21 | 80.5% | 102% |  | 101% | 103% | 104% | 109% | 96.4%
C=C(C)[C@@H]1CC[C@]2(C)[C@H](CC[C@@H]3[C@@H]([C@@](C)(O)CCC=C(C)C)CC[C@]32C)[C@@]1(C)CCC(=O)O | 17% [100 µM] | -22% [100 µM] (active) |  | 0.938% [100 µM] (active) | -39.4% [100 µM] (active) | -37.4% [100 µM] (active) | -55.2% [100 µM] (active) | 7.92% [100 µM] (active)
Clc1ccccc1/C=N\Nc1ccccn1 | 62.1% | 114% |  | 102% | 107% | 111% | 87.2% | 28.4%
CCOC(=O)c1nc2c3ccccc3ccn2c1C(=O)OC | 76.4% | 97% |  | 100% | 97.5% | 91.1% | 107% | 97.6%
Cc1ccc(NC(=O)N[C@@H](Cc2cc(F)cc(F)c2)C(=O)N[C@@H]2C(=O)N3CCC[C@H]3C(=O)N3CCOC[C@H]3C(=O)N[C@@H](C)C(=O)N3C[C@H](C)C[C@H]3C(=O)O[C@H]2C)cc1 | 27% | 19.6% |  | 34.5% | 12.5% | 34.5% | 38.9% | 25%
CCOC(=O)c1cnc2ccc(Br)cc2c1Nc1cccc(S(N)(=O)=O)c1 | 81.4% | 96.3% |  | 99.2% | 85.6% | 115% | 96% | 93.8%
O=C(Nc1ccc(Oc2ccc(F)cc2)c(Cl)c1)c1cccnn1 | 37.6% | 103% |  | 94.1% | 96.8% | 89.1% | 79.2% | 65.3%
Cc1ccc(-n2nc3n(/c2=N\C(=O)NS(=O)(=O)c2ccc(C)cc2)CCN3C2=NCCN2)cc1 | 78.3% | 84.4% |  | 104% | 87.3% | 97.3% | 105% | 94.6%

Structure (SMILES) | growth (T-47D breast) | growth (BT-549 breast) | growth (MDA-MB-435 melanoma) [%] | growth (SW-620 colon) | growth (HCT-116 colon) | growth (HCC-2998 colon) | growth (KM12 colon) | growth (MCF7 breast)
CC1=C/C(=C(\c2cc(C)c(O)c(C(=O)O)c2)c2c(Cl)cccc2Cl)C=C(C(=O)O)C1=O | 98.3% | 99.3% |  | 110% | 105% | 110% | 103% | 92.7%
C=CCCCCOc1ccccc1-c1cnc(OCCCCC=C)n1C | 61.9% | 96.8% |  | 30.8% | 61% | 61.1% | 38.4% | 42.2%
CCCCCCCCCCCCNC(=S)N/N=C/c1ccccc1O | 42.2% | 108% |  | 91.8% | 62.2% | 78.2% | 68.8% | 51%
COc1cc2c(=O)[nH]c3cc([N+](=O)[O-])ccc3c2cc1[N+](=O)[O-] | 49.1% | 50.4% |  | 35.5% | 21.5% | 62.8% | 53.3% | 16.5%
C#C[C@]1(O)CC[C@H]2[C@@H]3CC=C4c5nc(Nc6ncccn6)sc5CC[C@]4(C)[C@H]3CC[C@@]21C | 40% | 19.5% |  | 60.4% | 22.3% | 88.3% | 48.5% | 
CCOC(=O)n1cc(C2=C(c3ccc(OC)c(OC)c3)COC2=O)c2ccccc21 | 48.8% | 0.425% (active) |  | 26.5% | 4.07% (active) | 19.2% | 2.26% (active) | 14.9%
O=[N+]([O-])c1cccc(N=NNc2cccc([N+](=O)[O-])c2)c1 | 76.3% | 101% |  | 91.7% | 114% | 104% | 95.2% | 65.3%
COc1cc2c(c(Br)c1N)-c1cc(Br)c(N)cc1C2=O | 18.4% | 77.9% |  | 75.3% | 62.9% | 52.1% | 66.6% | 3.68% (active)
COc1ccc(OC)c([N+](=O)[O-])c1C(=O)CNC(C)=O | 103% | 84.5% |  | 106% | 106% | 101% | 106% | 92.7%
CC1(C)[C@@H](NOCCCN)CC[C@]2(C)[C@H]3C(=O)C=C4[C@@H]5C[C@](C)(C(=O)O)CC[C@]5(C)CC[C@@]4(C)[C@]3(C)CC[C@@H]12 | -29.8% [100 µM] (active) | -23.2% [100 µM] (active) |  | -43.3% [100 µM] (active) | -87.4% [100 µM] (active) | -50% [100 µM] (active) | -65.8% [100 µM] (active) | -25.2% [100 µM] (active)
Cc1cnc([C@]23CC[C@@H](C)[C@H](C)[C@H]2C2=CC[C@@H]4[C@@]5(C)Cc6c([nH]c7ccccc67)C(C)(C)[C@@H]5CC[C@@]4(C)[C@]2(C)CC3)o1 | 58% [100 µM] | 46.5% [100 µM] |  | 20.6% [100 µM] | 17.3% [100 µM] | 50% [100 µM] | 24.7% [100 µM] | 
CCOC(=O)COc1ccc2c(c1)O/C(=C\c1ccc(O)cc1)C2=O | 99.9% | 101% |  | 104% | 105% | 111% | 110% | 105%
O=C1CC(c2ccccc2)Cc2nc3ccc(Br)cc3cc21 (centres undefined) | 67.2% | 6.48% (active) |  | 25.1% | 5.56% (active) | 27% | 8.94% (active) | 61.2%
O=C(Nc1ccccc1)Nc1ccc(C(=O)/C=C/c2ccc(N3CCCC3)cc2)cc1 | 58.9% | 93.3% |  | 83.6% | 52.9% | 81.4% | 52.5% | 66%
CCOC(=O)c1ccc2nc(-c3c(C)nn(-c4ccccc4)c3N3CCOCC3)[nH]c2c1 | 73% | 93.4% |  | 97.3% | 93.2% | 95.9% | 96.9% | 88.6%
CCN(CC)CCCOc1ccc2c(c1)O/C(=C\c1cccc(OC)c1)C2=O | 87.6% | 78.4% |  | 73.9% | 51.8% | 86.7% | 93.2% | 72.8%
